# From PubChem BioAssay (Tox21)
# Several values for one entry are separate records, joined by “and”; a condition that tells them apart may be missing. Equal values may be shown once. Inconclusive results are not listed. Entries that show only a call come without a potency. More than one record can exist for a structure, and the calls need not agree. Activity calls are given as the source filed them. Unless noted, the call rests on the fitted dose curve; in most records, active means well fitted curve in the direction sought with a large enough effect in the repeat runs; inconclusive means weak or mixed curves; inactive means no such curve, though single readings can be large; an effect the other way counts as inactive or inconclusive.
# Experiments:
# [1] = qHTS assay for small molecule agonists of the p53 signaling pathway (AID 651631; calls by dose curve; further: nearly all actives have a fitted effect of over 15% in size; further: potency means the concentration at half of the fitted maximal effect)
# Outline: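 Beta-lactamase reporter activity under p53 response elements was quantified in HCT-116 cells by FRET fluorescence, following 16 h incubation with test compounds at 37 °C and 2 h substrate development at room temperature.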
# [2] = qHTS assay for small molecules that induce genotoxicity in human embryonic kidney cells expressing luciferase-tagged ATAD5 (AID 651632); further: nearly all actives have a fitted effect of over 15% in size; further: potency means the concentration at half of the fitted maximal effect
# Outline: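 Reporter cells (HEK293T) express luciferase-tagged ATAD5, a protein that accumulates after DNA damage. Treat 16 hr at 37C/5% CO2, add Amplite, wait 30 min at RT, and read luminescence.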
# [3] = qHTS assay for small molecule agonists of the p53 signaling pathway - cell viability (AID 651633; calls by dose curve; further: nearly all actives have a fitted effect of over 30% in size; further: potency means the concentration at half of the fitted maximal effect)
# Outline: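 p53RE-bla cells, seeded at 4,000 per well and rested 5 h at 37 C/5% CO2, received compounds in DMSO for 16 h at 37 C. CellTiter-Glo was then added, and luminescence was read after 30 min at room temperature to gauge cytotoxicity.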
# [4] = qHTS assay for small molecules that induce genotoxicity in human embryonic kidney cells expressing luciferase-tagged ATAD5 - cell viability (AID 651634; calls by dose curve; further: nearly all actives have a fitted effect of over 25% in size; further: potency means the concentration at half of the fitted maximal effect)
# Outline: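 Seeding of 2,000 HEK293T ATAD5-luciferase cells per well preceded pin-tool compound transfer. Plates sat 15.5 hr at 37C under 5% CO2, then fluorescence was read after 30 min with CellTiter-Fluor.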
# [5] = qHTS assay for small molecule disruptors of the mitochondrial membrane potential - cell viability (AID 720634; calls by dose curve; further: nearly all actives have a fitted effect of over 20% in size; further: potency means the concentration at half of the fitted maximal effect)
# Outline: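 Measuring cytotoxicity alongside mitochondrial potential, the screen quantified ATP by luminescence in HepG2 cells after 1 hr compound incubation and a 30 min room-temperature CellTiter-Glo step.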
# [6] = qHTS assay for small molecule disruptors of the mitochondrial membrane potential (AID 720635); further: potency means the concentration at half of the fitted maximal effect
# Outline: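 HepG2 cells (2,000/well) attached overnight at 37C, then took compound for 1 hr at 37C, 5% CO2. Mito-MPS dye was added for 30 min; fluorescence was read at 490/535 nm (monomers) and 540/590 nm (aggregates).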
# [7] = qHTS assay to test for compound auto fluorescence at 590 nm (red) in HepG2 cells (AID 720674)
# Outline: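 Intrinsic compound fluorescence in the red window (Ex/Em 540/590 nm) is measured in attached HepG2 cells exposed for 1 hr, DMSO vehicle as baseline, benchmarked to Rose Bengal sodium.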
# [8] = qHTS assay to test for compound auto fluorescence at 535 nm (green) in HepG2 cells (AID 720675)
# [9] = qHTS assay to test for compound auto fluorescence at 460 nm (blue) in HEK293 cells (AID 720678)
# Outline: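 HEK293, 2,000 cells/well, 10% dialyzed FBS; attach 4-5 hr 37C; pin compound or DMSO; o/n 37C/5% CO2; fluorescence 405/460 nm; triamterene-equivalent units.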
# [10] = qHTS assay to test for compound auto fluorescence at 590 nm (red) in HEK293 cells (AID 720679)
# Outline: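 Intensity at 540nm excitation and 590nm emission is reported as Rose Bengal sodium-equivalent autofluorescence. Measurements followed overnight exposure (37C, 5% CO2) of HEK293 cells, 2,000 per well, to 23 nL compound.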
# [11] = qHTS assay to test for compound auto fluorescence at 535 nm (green) in HEK293 cells (AID 720680)
# [12] = qHTS assay to test for compound auto fluorescence at 460 nm (blue) in HEK293 cell free culture (AID 720681)
# Outline: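 Test compounds were pinned into cell-free culture medium (DMEM with 10% FBS) and fluorescence was read directly at Ex/Em 405/460 nm. Signals were expressed as fluorescence equivalents of triamterene, with DMSO vehicle as control.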
# [13] = qHTS assay to test for compound auto fluorescence at 535 nm (green) in HEK293 cell free culture (AID 720682)
# Outline: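 Each library compound, or DMSO control, is added by pintool to medium alone, comprising DMEM and 10% FBS. Emission at 535 nm following 485 nm excitation is quantified against fluorescein.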
# [14] = qHTS assay to test for compound auto fluorescence at 590 nm (red) in HEK293 cell free culture (AID 720683)
# Outline: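 Tox21 10K library compounds were pinned into cell-free DMEM with 10% FBS and fluorescence was read at excitation 540 nm. Activity is expressed as Rose Bengal sodium equivalency.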
# [15] = qHTS assay to test for compound auto fluorescence at 590 nm (red) in HepG2 cell free culture (AID 720684)
# Outline: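 Red fluorescence (540 nm excitation, 590 nm emission) was measured after compound transfer into cell-free MEM supplemented with 10% FBS. Values are equivalencies against Rose Bengal sodium.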
# [16] = qHTS assay to test for compound auto fluorescence at 460 nm (blue) in HepG2 cell free culture (AID 720685)
# Outline: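 Compound (23 nL) or DMSO pinned into cell-free MEM with 10% FBS; blue fluorescence read at 405/460 nm excitation/emission, expressed as auto-fluorescence equivalency to triamterene.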
# [17] = qHTS assay to test for compound auto fluorescence at 535 nm (green) in HepG2 cell free culture (AID 720686)
# [18] = qHTS assay to test for compound auto fluorescence at 460 nm (blue) in HepG2 cells (AID 720687)
# Outline: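 Cells (2,000/well in MEM with 10% FBS) attached overnight at 37 C, then were exposed to compound or DMSO for 1 hr at 37 C, 5% CO2. Fluorescence read at Ex/Em 405/460 nm, expressed as triamterene-equivalent signal.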
# [19] = target: Glucocorticoid receptor (Homo sapiens) (UniProt P04150); experiment: qHTS assay to identify small molecule agonists of the glucocorticoid receptor (GR) signaling pathway (AID 720691; active means well fitted activation curve with a large enough effect in the signal ratio in the repeat runs, not every such curve was filed as active; the % refers to the signal ratio)
# Sequence of Glucocorticoid receptor (Homo sapiens) (P04150 whole entry, looked up): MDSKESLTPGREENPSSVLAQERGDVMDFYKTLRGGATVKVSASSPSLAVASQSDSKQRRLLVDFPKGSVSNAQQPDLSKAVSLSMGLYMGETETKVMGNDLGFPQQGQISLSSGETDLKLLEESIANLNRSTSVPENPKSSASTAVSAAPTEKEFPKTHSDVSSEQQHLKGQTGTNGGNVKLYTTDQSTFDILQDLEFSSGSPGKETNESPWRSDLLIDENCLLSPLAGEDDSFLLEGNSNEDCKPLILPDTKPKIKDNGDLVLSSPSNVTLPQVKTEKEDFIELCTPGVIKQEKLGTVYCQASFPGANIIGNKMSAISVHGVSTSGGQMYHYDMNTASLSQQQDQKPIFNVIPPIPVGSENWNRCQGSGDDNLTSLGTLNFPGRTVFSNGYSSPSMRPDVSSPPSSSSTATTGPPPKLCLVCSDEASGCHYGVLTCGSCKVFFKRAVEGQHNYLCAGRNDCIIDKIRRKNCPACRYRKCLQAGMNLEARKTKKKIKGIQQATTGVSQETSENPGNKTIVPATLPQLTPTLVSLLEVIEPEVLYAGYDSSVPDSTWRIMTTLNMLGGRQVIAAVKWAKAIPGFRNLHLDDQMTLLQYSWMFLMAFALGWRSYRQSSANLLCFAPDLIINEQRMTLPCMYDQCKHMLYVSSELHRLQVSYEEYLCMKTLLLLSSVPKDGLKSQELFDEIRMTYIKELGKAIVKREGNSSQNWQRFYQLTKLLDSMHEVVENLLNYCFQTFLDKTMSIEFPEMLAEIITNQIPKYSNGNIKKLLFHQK
# Outline: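 Reporter read-out: fluorescence intensity following 2 h room-temperature LiveBLAzer B/G FRET substrate loading. Prior step: GR-bla HeLa cells held 4 h, then treated 18 h at 37 C.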
# [20] = target: Glucocorticoid receptor (Homo sapiens) (UniProt P04150); experiment: qHTS assay to identify small molecule antagonists of the glucocorticoid receptor (GR) signaling pathway (AID 720692; active means well fitted inhibition curve with a large enough effect in the signal ratio in the repeat runs, not every such curve was filed as active; the % refers to the signal ratio)
# Outline: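 Dexamethasone (5 nM final) stimulated a stably integrated GRE-beta-lactamase reporter in HeLa cells during 18 h co-incubation with compounds; signal was quantified as fluorescence intensity of B/G FRET substrate after 2 h.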
structure (smiles),measurement,setting,value
O=[N+]([O-])c1ccc(O)cc1C(F)(F)F,Potency,[1],27.3 µM (active)
same,Potency,[2],inactive
same,Potency,[3],inactive
same,Potency,[4],27.3 µM (active)
same,Potency,[5],5.45 µM (active)
same,Potency,[6],3.44 µM (active)
same,Potency,[7],inactive
same,Potency,[8],inactive
same,Potency,[9],inactive
same,Potency,[10],inactive
same,Potency,[11],inactive
same,Potency,[12],inactive
same,Potency,[13],inactive
same,Potency,[14],inactive
same,Potency,[15],inactive
same,Potency,[16],inactive
same,Potency,[17],inactive
same,Potency,[18],inactive
same,Potency,[19],inactive
O=C(O)c1cc(=O)c2ccccc2o1,Potency,[1],inactive
same,Potency,[2],inactive
same,Potency,[3],inactive
same,Potency,[4],inactive
same,Potency,[5],inactive
same,Potency,[6],inactive
same,Potency,[9],inactive
same,Potency,[10],inactive
same,Potency,[11],inactive
same,Potency,[12],inactive
same,Potency,[13],inactive
same,Potency,[14],inactive
same,Potency,[15],inactive
same,Potency,[16],inactive
same,Potency,[17],inactive
same,Potency,[18],inactive
same,Potency,[19],inactive
same,Potency,[20],inactive
COC(=O)Nc1nc2ccc(C(=O)c3ccccc3)cc2[nH]1,Potency,[1],0.16 µM (active)
same,Potency,[2],3.2 µM (active)
same,Potency,[3],inactive
same,Potency,[4],inactive
same,Potency,[5],inactive
same,Potency,[6],2.27 µM (active)
same,"fluorescence, relative to Rose Bengal",[7],-0.678% [at 18.6 µM] (inactive)
same,"fluorescence, % of fluorescein control",[8],0.0492% [at 18.6 µM] (inactive)
same,"fluorescence, % of triamterene",[9],0.0612% [at 18.6 µM] (inactive)
same,"fluorescence, % of fluorescent control",[12],-0.0403% [at 18.6 µM] (inactive)
same,activity change,[13],"-0.0263% [at 18.6 µM, stronger effect = higher value] (inactive)"
same,"fluorescence, % of fluorescent control",[14],0.0057% [at 18.6 µM] (inactive)
same,"fluorescence, % of Rose Bengal",[15],0.103% [at 18.6 µM] (inactive)
same,"fluorescence, % of fluorescent control",[16],0.0166% [at 18.6 µM] (inactive)
same,"fluorescence, % of fluorescein control",[17],0.0619% [at 18.6 µM] (inactive)
same,"fluorescence, % of fluorescent control",[18],0.116% [at 18.6 µM] (inactive)
same,Potency,[19],inactive
COc1cc(C)ccc1O,Potency,[1],inactive
same,Potency,[2],inactive
same,Potency,[3],inactive
same,Potency,[4],inactive
same,Potency,[5],inactive
same,Potency,[6],inactive
same,Potency,[7],inactive
same,Potency,[8],inactive
same,Potency,[9],inactive
same,Potency,[10],inactive
same,Potency,[12],inactive
same,Potency,[13],inactive
same,Potency,[14],inactive
same,Potency,[15],inactive
same,Potency,[16],inactive
same,Potency,[17],inactive
same,Potency,[18],inactive
same,Potency,[19],inactive
CCCCCCCC,Potency,[1],inactive
same,Potency,[2],inactive
same,Potency,[3],inactive
same,Potency,[4],inactive
same,Potency,[5],inactive
same,Potency,[6],inactive
same,Potency,[8],inactive
same,Potency,[10],inactive
same,Potency,[11],inactive
same,Potency,[12],inactive
same,Potency,[13],inactive
same,Potency,[14],inactive
same,Potency,[15],inactive
same,Potency,[16],inactive
same,Potency,[17],inactive
same,Potency,[18],inactive
same,Potency,[19],inactive
same,Potency,[20],inactive
OC[C@@H](O)[C@@H](O)CO,Potency,[1],inactive
same,Potency,[2],inactive
same,Potency,[3],inactive
same,Potency,[4],inactive
same,Potency,[5],inactive
same,Potency,[6],inactive
same,Potency,[7],inactive
same,Potency,[8],inactive
same,Potency,[9],inactive
same,Potency,[10],inactive
same,Potency,[11],inactive
same,Potency,[12],inactive
same,Potency,[13],inactive
same,Potency,[14],inactive
same,Potency,[15],inactive
same,Potency,[16],inactive
same,Potency,[17],inactive
same,Potency,[18],inactive
same,Potency,[19],inactive
Cc1nc2n(c(=O)c1CCN1CCC(c3noc4cc(F)ccc34)CC1)CCCC2,Potency,[1],inactive
same,Potency,[2],inactive
same,Potency,[3],inactive
same,Potency,[4],inactive
same,Potency,[5],inactive
same,Potency,[6],inactive
same,Potency,[7],inactive
same,Potency,[8],inactive
same,Potency,[9],inactive
same,Potency,[10],inactive
same,Potency,[11],inactive
same,Potency,[12],inactive
same,Potency,[13],inactive
same,Potency,[14],inactive
same,Potency,[15],inactive
same,Potency,[16],inactive
same,Potency,[17],inactive
same,Potency,[18],inactive
same,Potency,[19],inactive
same,Potency,[20],inactive
O=c1c(O)c(-c2ccc(O)cc2O)oc2cc(O)cc(O)c12,Potency,[1],inactive
same,Potency,[2],inactive
same,Potency,[3],inactive
same,Potency,[4],inactive
same,Potency,[5],inactive
same,Potency,[6],22.9 µM (active)
same,Potency,[7],inactive
same,Potency,[8],inactive
same,Potency,[9],inactive
same,Potency,[11],inactive
same,Potency,[12],inactive
same,Potency,[13],inactive
same,Potency,[14],inactive
same,Potency,[15],inactive
same,Potency,[16],inactive
same,Potency,[17],inactive
same,Potency,[18],inactive
same,Potency,[19],inactive
same,Potency,[20],inactive
NC(=S)NC(N)=S,Potency,[1],inactive
same,Potency,[2],inactive
same,Potency,[3],inactive
same,Potency,[4],inactive
same,Potency,[5],inactive
same,Potency,[6],inactive
same,Potency,[7],inactive
same,Potency,[8],inactive
same,Potency,[9],inactive
same,Potency,[10],inactive
same,Potency,[11],inactive
same,Potency,[12],inactive
same,Potency,[13],inactive
same,Potency,[14],inactive
same,Potency,[15],inactive
same,Potency,[16],inactive
same,Potency,[17],inactive
same,Potency,[18],inactive
same,Potency,[19],inactive
same,Potency,[20],inactive
CC(=O)Oc1cc2c(s1)CCN(C(C(=O)C1CC1)c1ccccc1F)C2 (stereo unspecified),Potency,[1],inactive
same,Potency,[2],inactive
same,Potency,[3],inactive
same,Potency,[4],inactive
same,Potency,[5],inactive
same,Potency,[6],inactive
same,Potency,[7],inactive
same,Potency,[8],inactive
same,Potency,[10],inactive
same,Potency,[11],inactive
same,Potency,[12],inactive
same,Potency,[13],inactive
same,Potency,[14],inactive
same,Potency,[15],inactive
same,Potency,[16],inactive
same,Potency,[17],inactive
same,Potency,[18],inactive
same,Potency,[19],inactive
CC1=Nc2ccccc2C1(C)C,Potency,[1],inactive
same,Potency,[2],inactive
same,Potency,[3],inactive
same,Potency,[4],inactive
same,Potency,[5],inactive
same,Potency,[6],inactive
same,Potency,[7],inactive
same,Potency,[8],inactive
same,Potency,[9],inactive
same,Potency,[10],inactive
same,Potency,[11],inactive
same,Potency,[12],inactive
same,Potency,[13],inactive
same,Potency,[14],inactive
same,Potency,[15],inactive
same,Potency,[17],inactive
same,Potency,[18],inactive
same,Potency,[19],inactive
CCCCC/C=C\C/C=C\CCCCCCCC(=O)O,Potency,[1],inactive and 68.6 µM (active)
same,Potency,[2],inactive
same,Potency,[3],inactive and 54.5 µM (active)
same,Potency,[4],inactive
same,Potency,[5],inactive
same,Potency,[6],inactive
same,Potency,[8],inactive
same,Potency,[10],inactive
same,Potency,[11],inactive
same,Potency,[12],inactive
same,Potency,[13],inactive
same,Potency,[14],inactive
same,Potency,[15],inactive
same,Potency,[16],inactive
same,Potency,[17],inactive
same,Potency,[18],inactive
Cc1cccc2cccnc12,Potency,[1],inactive
same,Potency,[2],inactive
same,Potency,[3],inactive
same,Potency,[4],inactive
same,Potency,[5],inactive
same,Potency,[6],inactive
same,Potency,[8],inactive
same,Potency,[9],inactive
same,Potency,[10],inactive
same,Potency,[11],inactive
same,Potency,[12],inactive
same,Potency,[13],inactive
same,Potency,[14],inactive
same,Potency,[15],inactive
same,Potency,[17],inactive
same,Potency,[18],inactive
